Compound activity (PubChem)
This is a sample that favours compounds with a hit; in the whole collection about 4.6% have one here.
NLRP3 yeast inh: NALP3 inflammasome inhibitors in reconstituted yeast, primary screen, luminescence, uHTS; AID 2825, 2010; hit rate 0.39% among 330,000; inhibition, % at 10 µM; Yeast reconstituted NLRP3/ASC/caspase-1, beta-gal luminescence, 24 h;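 active = inhibition of 50% or more; inactive = inhibition below 50%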;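 also: plate controls were induced DMSO wells for no effect and uninduced yeast grown without galactose for full effect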
tim23-1 inh: growth inhibitors of tim23-1 mutant yeast, primary screen, luminescence, uHTS | inhibition, % at 20 µM | hit rate 1.3% among 330,000 | S. cerevisiae tim23-1 growth, BacTiter-Glo luminescence, 24 h;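 active = growth inhibition of the mutant yeast at or above 50%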;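 also: temperature-sensitive mutant grown at 25 °C; plate controls were DMSO-treated mutant yeast for no effect and medium wells lacking yeast for full effect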
TIM10 inh: growth inhibitors of isogenic TIM10 control yeast, primary screen, counter-screen for tim10-1 yeast inhibitor project, luminescence, uHTS | AID 463195, 2010 | inhibition, % at 10 µM | hit rate 1.4% among 330,000 | S. cerevisiae TIM10 strain growth, BacTiter-Glo luminescence, 24 h;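 active = inhibition of 40% or more at the single tested concentration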;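 also: wild-type TIM10 isogenic control strain grown at permissive 25 °C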
SKKanGAS inh: S. pyogenes SKKanGAS growth inhibitors in kanamycin, primary screen, streptokinase expression inhibitor project, SKKanGAS strain, BacTiter-Glo luminescence; 6 h; inhibition, % at 7.5 µM; hit rate 1.3% among 300,000;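 active = mean replicate score, as percent of positive control median, at least 50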;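 also: strain carries kanamycin resistance gene driven by streptokinase promoter and grows in 40 µg/ml kanamycin; loss of luminescence reflects streptokinase promoter inhibition or plain growth inhibition; 0% = median of DMSO wells and 100% = positive control at its reference dose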
tim10-1 inh: growth inhibitors of tim10-1 mutant yeast, primary screen, luminescence, uHTS. S. cerevisiae tim10-1 ts strain growth, BacTiter-Glo, 24 h. inhibition, % at 20 µM. hit rate 2.2% among 330,000. AID 463190, 2010;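 active = inhibition of at least 40%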;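 also: mutant grown at 25 °C; 0% = DMSO wells with yeast and 100% = wells holding no yeast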
PfHsp90 set2: growth inhibition of PfHsp90-expressing yeast, primary screen, antimalarial PfHsp90 inhibitor project, S. cerevisiae, BacTiter-Glo luminescence, single point, set 2; inhibition, % at 9.4 µM; AID 504621, 2011; hit rate 0.32% among 310,000; BacTiter-Glo ATP, 48 h; yeast lacking PDR1 and PDR3 efflux regulators;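 active = every replicate shows inhibition above about 80%, whatever the replicate mean, limit read from the data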;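 also: 0% = DMSO neutral controls and 100% = 20 µM radicicol positive controls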
tim10-1 confirm: growth inhibitors of tim10-1 mutant yeast, confirmation, single concentration, luminescence, S. cerevisiae; shares compounds with tim10-1 inh; S. cerevisiae tim10-1 ts strain growth, BacTiter-Glo, 24 h; inhibition, % at 20 µM; hit rate 56% among 7,400; AID 463213, 2010;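 active = inhibition of yeast growth at or above a set limit in either of two repeat tests at 20 µM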;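 also: tim10-1 mutant grown at permissive 25 °C to find synthetic lethal compounds; 0% = DMSO yeast wells and 100% = medium wells without yeast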
An asterisk follows results filed as active; / = not tested or not shown.

SMILES	NLRP3 yeast inh	tim23-1 inh	TIM10 inh	SKKanGAS inh	tim10-1 inh	PfHsp90 set2	tim10-1 confirm
N/C(=N\OC(=O)Cc1ccc(Cl)cc1)c1ccncc1	-3	9	-1	-1	12	-6	/
COc1cccc(-c2csc(N3CCN(C(=S)Nc4ccccc4C)CC3)n2)c1	15	37	32	/	8	-23	/
COc1ccc(NS(=O)(=O)c2ccc(N3CC(O)=C(c4ccccc4)C3=N)cc2)cc1	7	8	3	0	-1	10	/
S=c1[nH]nc(C23CC4CC(CC(C4)C2)C3)n1Cc1ccco1	14	24	22	4	40*	22	25
CCOC(=O)c1c(N2C(=O)C3CC(C)=C(C)CC3C2=O)sc(C)c1C (configuration not stated)	5	40	12	3	40*	-3	11
CC[C@@H]1C(c2cccc(Cl)c2)=NN(c2ccc(Br)cc2)[C@H]1C(=O)N1CCOC1=O	/	50	16	/	20	-3	/
COc1ccccc1/C=C1\SC(=S)N(NS(=O)(=O)c2ccc(C)cc2)C1=O	-28	40	17	17	44*	-2	18
CN(C)S(=O)(=O)c1ccc(C(=O)NCc2nnc(SCC(=O)N3CCCC3)o2)cc1	1	7	8	17	2	1	/
O=C1/C(=C\c2ccc([N+](=O)[O-])cc2)CCc2ccccc21	21	42	37	5	47*	9	36*
CC(=O)c1ccc(S(=O)(=O)N2CCN(S(=O)(=O)c3ccccc3C(F)(F)F)CC2)cc1	14	6	29	1	-16	10	/
S=C(NCCCc1ccccc1)Nc1ccccc1	14	47	23	/	29	-26	/
COc1cc(-c2c(NC(=O)c3ccco3)oc3c(C)cccc3c2=O)cc(OC)c1OC	14	14	13	0	7	0	/
O=C(Nc1ccccc1N1CCCCC1)c1ccc(-c2ccc(Cl)cc2)o1	-1	5	6	7	28	-7	/
CCCn1c(C)cc(C(=O)COC(=O)c2ccc[nH]c2=O)c1C	9	6	6	6	21	-23	/
O=C(NC1CCCC1)c1sc(=S)n2c1[nH]c(=O)c1ccccc12	-20	23	24	30	47*	/	26
COc1cc(NC(=O)c2ccccc2F)c(OC)cc1NC(=O)CN1CCOCC1	-4	30	14	1	43*	-9	25
O=C(Nc1cccc(S(=O)(=O)NC2=NCCC2)c1)c1ccc(=O)[nH]c1	13	15	3	/	6	-14	/
CNc1nnc(SCC(=O)c2cc(C)n(C3CC3)c2C)s1	18	14	6	/	2	22	/
Oc1[nH]c2ccc(Br)cc2c1N=Nc1ccc(C(F)(F)F)cn1	25	-6	31	23	35	-35	/
Cc1ccc(/C(N)=N/OC(=O)N2CCOCC2)cc1	18	29	30	1	58*	10	46*
Cc1ccsc1/C=N/NC(=O)c1ccc2ccccc2c1	19	26	-19	-4	-22	8	/
O=C(Cc1csc(Nc2nc(=S)[nH]c3ccccc23)n1)NCc1ccccc1Cl	14	4	3	-2	29	-13	/
O=C1CCSc2ccc(Cl)cc2N1Cc1ccc(Cl)cc1	6	48	18	53*	45*	-12	24
O=C(/C=C/c1cccc(Cl)c1)OCc1cn2cc(Cl)ccc2n1	6	28	20	0	43*	-11	29
COC1=CC(=O)C(O)=C(CCCCCCC/C=C/CCCCCCCC2=C(O)C(=O)C=C(OC)C2=O)C1=O	20	43	-2	24	43*	15	38*
SMILES	NLRP3 yeast inh	tim23-1 inh	TIM10 inh	SKKanGAS inh	tim10-1 inh	PfHsp90 set2	tim10-1 confirm
CCCN1C(=O)SC(CC(=O)Nc2ccc(C)cc2)C1=O (configuration not stated)	35	9	-1	1	12	11	/
O=C(O)/C(=C\c1ccc(-c2ccccc2[N+](=O)[O-])o1)c1ccccc1	25	14	12	22	40*	9	52*
NS(=O)(=O)c1ccc(NC(=O)COc2ccc(S(=O)(=O)N3CCCC3)cc2)cc1	12	1	1	1	5	-2	/
COc1cccc2cc(C(C)=O)oc12	3	6	-13	-2	26	-3	/
CCC(C)n1c(SCc2ccc([N+](=O)[O-])cc2)nc2ccsc2c1=O (configuration not stated)	6	5	-57	8	-22	-16	/
COc1ccccc1NC(=O)Nc1nc(CC(=O)N2CCN(c3ccccc3)CC2)cs1	-11	14	11	16	9	-6	/
O=C(Nc1ccccc1)c1cccnc1NCCc1ccccc1	10	44	28	-4	40*	23	32*
COc1ccccc1-c1cc(-c2cc(Cl)ccc2O)n[nH]1	-12	17	11	14	20	/	/
COC(=O)CSc1nc2c(c(-c3ccco3)c1C#N)CCCC2	-1	31	25	9	47*	7	40*
COc1ccc(C)cc1NC(=O)c1ccc(CN2CCN(c3ccccc3)CC2)cc1	34	36	21	9	46*	-4	30
c1ccc(C(c2ccccc2)c2ccn[nH]2)cc1	0	24	2	10	44*	-7	13
O=C(CCl)Nc1cccc(S(=O)(=O)N2CCCCCC2)c1	-7	48	20	7	41*	11	34*
CCOC(=O)C1=C(CSc2nc(-c3ccncc3)ccc2C#N)OC(N)=C(C#N)C1c1cccnc1 (configuration not stated)	-8	11	20	0	19	-34	/
CCCCOc1cccc(-c2cc(C(=O)NNC(=S)NCC)c3ccccc3n2)c1	5	11	18	-4	41*	-14	37*
O=Cc1ccccc1Oc1nc(N2CCOCC2)nc(N2CCOCC2)n1	3	47	33	-1	45*	6	41*
Cc1ccc(-n2cc(-c3ccc([N+](=O)[O-])cc3)[nH]c2=S)c(C)c1	4	44	40	5	46*	8	35*
O=C(CCCN1C(=O)c2ccccc2C1=O)Nc1ccc(S(=O)(=O)N2CCCCC2)cc1	-9	31	9	-1	41*	7	32*
Cc1cc(C(=O)NN=C2CCCCCC2)c(C)o1	-3	13	1	-1	80*	8	5
